{
  "source": "PubChem BioAssay",
  "key": {"[1]": {"experiment": "compounds altering viability of human ES cells (AID 493140);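 note: cells exposed to compounds for four days before counting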", "details": "human embryonic stem cell survival screen; stronger effect = higher value"}, "[2]": {"experiment": "P. berghei load reduction in hepatocytes – cell-based, HepG2, luciferase luminescence, HepG2 viability, primary screen (AID 624349; in the data active = parasite load remaining mostly below about 12%, no sharp cut-off; inactive = mostly above about 10%;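 note: 100% = mean of DMSO negative control wells on the same plate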)", "details": "P. berghei liver stage in HepG2, luciferase luminescence, concentration not given here; parasite load remaining: stronger effect = lower value; viability: measured here: HepG2 viability without parasites"}, "[3]": {"system": "Aerobactin synthetase IucA (Klebsiella pneumoniae)", "experiment": "inhibition of K. pneumoniae IucA enzyme – biochemical, Tocris library, absorbance (AID 1345561);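 note: 100% = enzyme without compound and 0% = no enzyme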", "details": "purified IucA enzyme assay, absorbance (OD) read-out; stronger effect = lower value;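 tested at 8 µM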"}, "[4]": {"experiment": "viability loss with induced miR-34 in A549 – imaging, A549 dox-inducible miR-34, nuclei and caspase counts, primary screen (AID 1347080;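 active = compounds whose cell count with miR-34 switched on is under 0.7 times the count with it off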)", "details": "A549 miR-34 inducible, Hoechst nuclei count, 48 h"}, "[5]": {"experiment": "MELAS cybrid and Rieske KO viability enhancers – cell-based, MELAS cybrids, Rieske KO mouse fibroblasts, CellTiter-Glo, primary screen (AID 1508586;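 active = mean z-score across replicates of 1.96 or higher in either the MELAS or the Rieske mutant cell line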;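 note: z relative to plate mean and SD of compound and empty wells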)", "details": "low glucose"}, "[6]": {"experiment": "galactose survival enhancers in mitochondrial complex I cybrids – cell-based, galactose medium, ATP luminescence, primary screen (AID 1645843;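 active = z-score of at least 1.8 in each of two replicates, scored against plate mean and spread of sample wells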;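 note: positive z means more ATP and so rescue of galactose-driven cybrid death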)", "details": "complex I mutant cybrid cells, 72 h, stronger effect = higher value"}, "[7]": {"system": "Hepatitis C virus NS3 helicase", "experiment": "blockers of NS3h binding to ssDNA – biochemical, fluorescence polarization, LOPAC1280 library, primary screen (AID 687035; in the data active = inhibition above about 37%)", "details": "Purified HCV NS3 helicase, Cy5-dT15 ssDNA binding fluorescence polarization; stronger effect = higher value; concentration not given here"}, "[8]": {"experiment": "compounds altering Cy5-DNA-NS3h complex signal – biochemical, LOPAC1280, artefact control for HCV NS3 helicase inhibitor project (AID 687037)", "details": "Cy5-DNA-NS3h complex fluorescence interference counterscreen"}, "[9]": {"experiment": "blockers of cellular phospholipid synthesis – cell-based, LOPAC library, screen 4, primary screen (AID 1347384)", "details": "animal cells, phospholipid biosynthesis inhibition screen; at 10 µM"}, "[10]": {"experiment": "compounds altering circadian rhythm period length – cell-based, LOPAC library, luminescence reporter (AID 2774)", "details": "circadian reporter cells, at 7 µM, actives lie on both sides"}, "[11]": {"experiment": "chitosan synthesis blockers in C. neoformans – flow cytometry, Cibacron Brilliant Red staining (AID 1347148);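 note: compound exposure lasted three days at 37 degrees C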", "details": "Cryptococcus neoformans chitosan, stronger effect = lower value; at 10 µM unless noted"}, "[12]": {"details": "stronger effect = lower value, cell number ratio, induced over uninduced"}, "[13]": {"details": "measured here: relative caspase fold change +Dox/-Dox"}, "[14]": {"details": "measured here: total cells with miR-34 induction, stronger effect = lower value"}, "[15]": {"details": "measured here: total cells without miR-34 induction"}},
  "note": "“And” between values parts separate entries of the source, which are not always exact repeats. Equal values may be shown once. The source made the active and inactive calls. Unless noted, the rule behind the calls is not given here.",
  "data": [
    {"smiles": "CN1CCc2cccc3c2[C@H]1Cc1ccc(O)c(O)c1-3", "values": [
      {"measurement": "survival", "setting": "[1]", "result": "6.58 (inactive)"},
      {"measurement": "parasite load remaining", "setting": "[2]", "result": "7.04% (inactive) and 82% (inactive) and 31.2% (inactive)"},
      {"measurement": "viability", "setting": "[2]", "result": "42.7% and 84.6% and 138%"},
      {"measurement": "remaining activity", "setting": "[3]", "result": "113% (inactive)"},
      {"measurement": "fold change", "setting": "[4]; [12]", "result": "0.946 (inactive) and 0.949 (inactive) and 0.917 (inactive)"},
      {"measurement": "fold change", "setting": "[4]; [13]", "result": "0.839 and 1.17 and 0.734"},
      {"measurement": "cell count", "setting": "[4]; [14]", "result": "7920 and 7790 and 8530"},
      {"measurement": "cell count", "setting": "[4]; [15]", "result": "8370 and 8210 and 9300"},
      {"measurement": "z-score", "setting": "[5]; MELAS cybrid survival, CellTiter-Glo 48 h, stronger effect = higher value", "result": "0.207 (inactive) and -0.194 (inactive)"},
      {"measurement": "z-score", "setting": "[5]; Rieske KO mouse fibroblast survival, CellTiter-Glo 72 h", "result": "0.641 and 0.16"},
      {"measurement": "z-score", "setting": "[6]", "result": "-1.04 (inactive) and -2.25 (inactive)"}
    ]},
    {"smiles": "CCCn1c(=O)c(C)cn2nc(N)nc12", "values": [
      {"measurement": "inhibition", "setting": "[7]", "result": "-2% (inactive)"},
      {"measurement": "fluorescence ratio (interference)", "setting": "[8]", "result": "1 (inactive)"},
      {"measurement": "remaining activity", "setting": "[3]", "result": "123% (inactive)"},
      {"measurement": "fold change", "setting": "[4]; [12]", "result": "0.963 (inactive) and 0.912 (inactive)"},
      {"measurement": "fold change", "setting": "[4]; [13]", "result": "2.19 and 0.621"},
      {"measurement": "cell count", "setting": "[4]; [14]", "result": "10000 and 9600"},
      {"measurement": "cell count", "setting": "[4]; [15]", "result": "10400 and 10500"},
      {"measurement": "outcome", "setting": "[9]", "result": "inactive"},
      {"measurement": "z-score", "setting": "[6]", "result": "0.8 (inactive) and -0.21 (inactive)"}
    ]},
    {"smiles": "CC(C)(C)c1ccc(/C=C/C(=O)Nc2ccc3c(c2)OCCO3)cc1", "values": [
      {"measurement": "inhibition", "setting": "[7]", "result": "-1% (inactive)"},
      {"measurement": "fluorescence ratio (interference)", "setting": "[8]", "result": "1 (inactive)"},
      {"measurement": "remaining activity", "setting": "[3]", "result": "109% (inactive)"},
      {"measurement": "fold change", "setting": "[4]; [12]", "result": "1.15 (inactive) and 1.27 (inactive)"},
      {"measurement": "fold change", "setting": "[4]; [13]", "result": "0.847 and 0.54"},
      {"measurement": "cell count", "setting": "[4]; [14]", "result": "4930 and 3950"},
      {"measurement": "cell count", "setting": "[4]; [15]", "result": "4270 and 3100"},
      {"measurement": "outcome", "setting": "[9]", "result": "inactive"},
      {"measurement": "z-score", "setting": "[6]", "result": "-1.38 (inactive) and -0.7 (inactive)"}
    ]},
    {"smiles": "O=[N+]([O-])c1cccc2c(Br)[nH]nc12", "values": [
      {"measurement": "period change", "setting": "[10]", "result": "-0.085 h (inactive)"},
      {"measurement": "inhibition", "setting": "[7]", "result": "-1% (inactive)"},
      {"measurement": "fluorescence ratio (interference)", "setting": "[8]", "result": "0.9 (inactive)"},
      {"measurement": "remaining activity", "setting": "[3]", "result": "94.1% (inactive)"},
      {"measurement": "fold fluorescence", "setting": "[11]", "result": "16.8 [at 206.6 µM] (inactive)"},
      {"measurement": "outcome", "setting": "[9]", "result": "inactive"},
      {"measurement": "z-score", "setting": "[6]", "result": "1.04 (inactive) and -0.23 (inactive)"}
    ]},
    {"smiles": "CC[N+](CC)(CC)CC(=O)Nc1c(C)cccc1C", "values": [
      {"measurement": "period change", "setting": "[10]", "result": "0.065 h (inactive)"},
      {"measurement": "inhibition", "setting": "[7]", "result": "-2% (inactive)"},
      {"measurement": "fluorescence ratio (interference)", "setting": "[8]", "result": "1 (inactive)"},
      {"measurement": "remaining activity", "setting": "[3]", "result": "100% (inactive) and 106% (inactive)"},
      {"measurement": "fold fluorescence", "setting": "[11]", "result": "6.95 [at 145.6 µM] (inactive)"},
      {"measurement": "outcome", "setting": "[9]", "result": "inactive"},
      {"measurement": "z-score", "setting": "[6]", "result": "0.42 (inactive) and 1.23 (inactive) and 0.065 (inactive)"}
    ]},
    {"smiles": "CCc1ccc2c(-c3cccc(Cl)c3)nc(=O)n(CC)c2n1", "values": [
      {"measurement": "inhibition", "setting": "[7]", "result": "-2% (inactive)"},
      {"measurement": "fluorescence ratio (interference)", "setting": "[8]", "result": "1 (inactive)"},
      {"measurement": "remaining activity", "setting": "[3]", "result": "124% (inactive)"},
      {"measurement": "fold change", "setting": "[4]; [12]", "result": "1.11 (inactive) and 0.913 (inactive)"},
      {"measurement": "fold change", "setting": "[4]; [13]", "result": "1.55 and 0.664"},
      {"measurement": "cell count", "setting": "[4]; [14]", "result": "9380 and 8340"},
      {"measurement": "cell count", "setting": "[4]; [15]", "result": "8460 and 9140"},
      {"measurement": "outcome", "setting": "[9]", "result": "inactive"},
      {"measurement": "z-score", "setting": "[6]", "result": "1.02 (inactive) and -0.175 (inactive)"}
    ]},
    {"smiles": "Cc1ccc2c(c1)C(=O)C1(O)CCN(c3ccccc3)C1=N2", "note": "(stereo not drawn)", "values": [
      {"measurement": "remaining activity", "setting": "[3]", "result": "119% (inactive)"},
      {"measurement": "fold change", "setting": "[4]; [12]", "result": "0.944 (inactive) and 1.14 (inactive) and 0.93 (inactive)"},
      {"measurement": "fold change", "setting": "[4]; [13]", "result": "1.39 and 0.747 and 0.79"},
      {"measurement": "cell count", "setting": "[4]; [14]", "result": "2140 and 6710 and 5140"},
      {"measurement": "cell count", "setting": "[4]; [15]", "result": "2270 and 5900 and 5530"},
      {"measurement": "z-score", "setting": "[6]", "result": "0.035 (inactive)"}
    ]},
    {"smiles": "CN=c1nc(-c2ccccc2)n(-c2ccccc2)s1", "values": [
      {"measurement": "period change", "setting": "[10]", "result": "-0.055 h (inactive)"},
      {"measurement": "inhibition", "setting": "[7]", "result": "8% (inactive)"},
      {"measurement": "fluorescence ratio (interference)", "setting": "[8]", "result": "1 (inactive)"},
      {"measurement": "remaining activity", "setting": "[3]", "result": "118% (inactive)"},
      {"measurement": "fold change", "setting": "[4]; [12]", "result": "0.91 (inactive) and 0.922 (inactive)"},
      {"measurement": "fold change", "setting": "[4]; [13]", "result": "1.06 and 0.764"},
      {"measurement": "cell count", "setting": "[4]; [14]", "result": "3550 and 4090"},
      {"measurement": "cell count", "setting": "[4]; [15]", "result": "3900 and 4440"},
      {"measurement": "outcome", "setting": "[9]", "result": "inactive"},
      {"measurement": "z-score", "setting": "[6]", "result": "-1.38 (inactive) and -0.73 (inactive)"}
    ]}
  ]
}
